Usually inhibition stands for the share of the control response that was lost under treatment.

This experiment has as its target Sentrin-specific protease 1 (Homo sapiens) (UniProt Q9P0U3). The experiment is described as follows: SENP1 SUMO protease blockers by rate readout – biochemical, kinetic FRET, single concentration, confirmation (AID 651690).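 Further: 0% = DMSO with enzyme and 100% = no enzyme substrate only.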 As to conditions: recombinant SENP1, CyPet-SUMO1-YPet FRET kinetic cleavage; at 10 µM; stronger effect = higher value.

The list shows a part of the results. Values without a mark were called inactive. No stated cut-off is given here; in the data, active means inhibition mostly above about 32% (no sharp cut-off); inactive means mostly below about 29%.

Sequence of Sentrin-specific protease 1 (Homo sapiens) (Q9P0U3 419-644 limits assumed): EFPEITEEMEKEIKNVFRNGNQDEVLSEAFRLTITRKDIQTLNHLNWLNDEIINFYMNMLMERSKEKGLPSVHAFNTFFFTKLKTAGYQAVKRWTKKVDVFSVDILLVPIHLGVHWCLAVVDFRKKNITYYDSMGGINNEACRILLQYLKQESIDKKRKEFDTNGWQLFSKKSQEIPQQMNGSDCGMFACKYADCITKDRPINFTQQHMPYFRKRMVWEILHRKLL

On to `COc1ccccc1N=Nc1c(O)[nH]c(=S)[nH]c1=O`, for which the inhibition is 31.3%.

Source of the values: PubChem BioAssay AID651690 (Sanford-Burnham Center for Chemical Genomics, 2012).
